Data on 40 compounds can be found in PubChem BioAssay.

The source made the active and inactive calls. How the calls were made is not given here.

Chain of Pantothenate synthetase (Mycobacterium tuberculosis (strain ATCC 25618 / H37Rv)) (P9WIL5 whole entry, looked up): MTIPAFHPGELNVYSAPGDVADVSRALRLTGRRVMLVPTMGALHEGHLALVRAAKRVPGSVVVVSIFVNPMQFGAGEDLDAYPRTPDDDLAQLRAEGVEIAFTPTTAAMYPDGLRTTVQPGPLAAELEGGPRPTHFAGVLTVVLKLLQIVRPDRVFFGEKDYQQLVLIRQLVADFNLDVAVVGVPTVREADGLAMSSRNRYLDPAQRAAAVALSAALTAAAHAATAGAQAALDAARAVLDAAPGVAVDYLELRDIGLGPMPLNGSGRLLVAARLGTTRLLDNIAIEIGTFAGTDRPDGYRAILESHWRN

The test has as its target Pantothenate synthetase (Mycobacterium tuberculosis (strain ATCC 25618 / H37Rv)) (UniProt P9WIL5). The experiment in a line: Recombinant Mtb pantothenate synthetase (PanC) inhibitors, coupled enzyme, confirmatory (AID 375).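 Further: 0% = full reaction with vehicle and 100% = no enzyme background.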 The settings on record: coupled enzyme assay; at 10 µM, hits give high values.
Take `Cc1nc2ccc(S(=O)(=O)NCC(=O)N3CCCCC3)cc2s1`: the inhibition is 0% (inactive).

For the compound `C=CCn1c(SCC(=O)NCC2CCCO2)nc2scc(-c3ccco3)c2c1=O` (stereo not given), the inhibition is 5% (inactive).

On to `CN(C)S(=O)(=O)c1ccc(C(=O)Nc2ccccc2C(=O)O)cc1`, for which the inhibition is 8% (inactive).

Consider `COCCn1c(=O)[nH]c2cc(C(=O)N3CCN(c4ccccc4OC)CC3)ccc2c1=O`, for which the inhibition was 2% (inactive).

As for `CC(NS(=O)(=O)c1ccc(OCC(=O)N2CCOCC2)c(Cl)c1)c1ccccc1` (stereo not given), the inhibition is 1% (inactive).

As to `COC(=O)C1=C(C)NC(=O)C1(NC(=O)CN1CCCC1=O)C(F)(F)F` (stereo not given), the inhibition was 5% (inactive).

On to `CCn1nnc(-c2ccccc2NC(=O)c2ccc(-n3cnnn3)cc2)n1`, for which the inhibition was 9% (inactive).

As to `CCC1(C)Cc2c(sc3nc(SCC(=O)O)[nH]c(=O)c23)CO1` (stereo not given), the inhibition was 0% (inactive).

Regarding `Cc1ccccc1-n1c(=O)c2ccccc2n2nnnc12`, the inhibition is 0% (inactive).

On to `O=C(CCCn1c(=S)[nH]c2cc3c(cc2c1=O)OCO3)N1CCN(c2ccccc2F)CC1`, for which the inhibition was 0% (inactive).

On to `CC(=O)OCC(=O)[C@@]12OC3(CCCC3)O[C@@H]1C[C@H]1[C@@H]3CCC4=CC(=O)C=C[C@]4(C)[C@@]3(F)[C@@H](O)C[C@@]12C`, for which the inhibition was 1% (inactive).

As for `C[C@]12CC[C@@H]3c4ccc(OS(=O)(=O)O)cc4CC[C@H]3[C@@H]1CCC2=O`, the inhibition was 0% (inactive).

`COCC(=O)N(Cc1ccc(OC)cc1)Cc1nc2ccccc2c(=O)[nH]1`: the inhibition was 0% (inactive).

Consider `CCn1c(=O)c(C(=O)NCc2ccc(OC)cc2)c(O)c2ccccc21`, for which the inhibition was 3% (inactive).

Consider `CCOC(=O)C1=C(N)c2ccccc2CC1C(C)C` (stereo not given), for which the inhibition was 0% (inactive).

Take `Cn1c(NC(=O)c2ccccc2NC(=O)C(C)(C)C)nc2ccccc21`: the inhibition is 0% (inactive).

In the case of `CC(Sc1nnc(-c2cc3ccccc3o2)n1-c1ccccc1)C(=O)O` (stereo not given), the inhibition was 12% (inactive).

For `O=C1CCC(=O)N1OCCCCOc1ccccc1`, the inhibition is 2% (inactive).

Consider `Cc1nc2ccccn2c1/C(O)=C1\C(=O)C(=O)N(CCN2CCOCC2)C1c1cccs1` (stereo not given), for which the inhibition is 0% (inactive).

`CCOC(=O)c1oc2cc(OCC(N)=O)ccc2c(=O)c1-c1ccc(OC)c(OC)c1`: the inhibition was 3% (inactive).

In the case of `CC1=C(C(=O)Nc2ccccc2C)C(c2ccc(C)o2)N2C(=O)CSC2=N1` (stereo not given), the inhibition was 0% (inactive).

Take `O=C(CCN1C(=O)COc2ccccc21)NCCCN1CCN(c2ccccc2F)CC1`: the inhibition was 0% (inactive).

As for `COC(=O)C1(C(F)(F)F)N=C2Sc3ccccc3N2C(N2CCOCC2)=N1` (stereo not given), the inhibition is 0% (inactive).

In the case of `CCN(CC(=O)NC1CCS(=O)(=O)C1)C(=O)C(c1ccccc1)c1ccccc1` (stereo not given), the inhibition is 1% (inactive).

Consider `CCCCN(CCCNC(=O)C1CCN(S(=O)(=O)CC)CC1)c1ccccc1`, for which the inhibition is 0% (inactive).

With `CCCN(C(=O)CSc1nnc(-c2ccoc2C)n1N)C1CCS(=O)(=O)C1` (stereo not given), the inhibition is 0% (inactive).

As for `O=C(NCc1ccco1)C1Cc2ccccc2CN1S(=O)(=O)c1ccccc1F` (stereo not given), the inhibition was 1% (inactive).

Consider `COc1ccc(C)cc1NC(=O)CNC(=O)Cn1ccc2ccccc2c1=O`, for which the inhibition was 5% (inactive).

Consider `CC(C)[C@H](NC(=O)[C@@H]1CSCN1C(=O)OC(C)(C)C)C(=O)NCC1CCC(C(=O)O)CC1` (stereo not given in full), for which the inhibition was 7% (inactive).

As to `CCOc1ccc2nc(SCC#N)c(C#N)cc2c1`, the inhibition is 0% (inactive).

For `CC1(C)Cc2c(c(=S)nc(-c3ccccc3)n2CCO)CO1`, the inhibition is 9% (inactive).

Consider `Cc1nc2nc(SCC(=O)NCc3ccco3)nn2c(C)c1Cc1ccccc1`, for which the inhibition is 0% (inactive).

For `CCCCC(CC)Cn1c2nc3ccccc3nc2c2c(=N)oc(C)nc21` (stereo not given), the inhibition was 7% (inactive).

With `Cc1cc2ncn(C(=O)c3c(-c4ccccc4)noc3C)c2cc1C`, the inhibition was 5% (inactive).

Turning to `C/C(=C\C(=O)O)CC(=O)O`, the inhibition was 0% (inactive).

In the case of `Cn1nnnc1SCc1cn2cccnc2n1`, the inhibition was 0% (inactive).

For `O=C(c1ccc(Cl)c(Cl)c1)N1CCOCC1`, the inhibition was 5% (inactive).

For the compound `Cc1ccnc(N2CCN(C(=O)CSc3nc4ccccc4nc3N3CCCCC3)CC2)c1`, the inhibition is 1% (inactive).

On to `COc1ccc(OCC(=O)Nc2ccc(N3CCOCC3)c(Cl)c2)cc1`, for which the inhibition is 0% (inactive).

For the compound `COc1ccccc1C(=O)NC(C)C(c1cccs1)N1CCN(C)CC1` (stereo not given), the inhibition was 3% (inactive).

Broadly, the inhibition is the percentage by which the read-out fell short of the control.
